Measured values as given in PubChem BioAssay (NCATS).
Results filed as inconclusive are left out. Activity calls are given as the source filed them. Calls follow the shape of the dose curve; as a rule, active = well fitted inhibition curve with a large enough effect; inconclusive = small, poorly fitted or top-dose-only effect; inactive = flat fitted curve, though single readings scatter.

Tests used:
Experiment in all cases: qHTS profiling for inhibitors of Plasmodium falciparum proliferation (AID 504749); also: nearly all actives have a fitted effect of over 60% in size
Settings in all cases: P. falciparum in erythrocytes, SYBR Green DNA, 72 h; series mostly up to 28.7 µM
CP256 = test system: CP256
In short: (§1)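 Three-day growth assay of blood-stage parasites in erythrocytes (0.3% parasitemia, 2.5% hematocrit) at 37 C, 5% CO2, quantified by SYBR Green DNA staining after overnight detergent lysis.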

CP260 = test system: CP260
In short: as §1

CP262 = test system: CP262
In short: as §1

CP265 = test system: CP265
In short: as §1

CP266 = test system: CP266
In short: as §1

CP268 = test system: CP268
In short: as §1

CP269 = test system: CP269
In short: as §1

CP286 = test system: CP286
In short: as §1

CP291 = test system: CP291
In short: as §1

CP297 = test system: CP297
In short: as §1

CP305 = test system: CP305
In short: as §1

CP315 = test system: CP315
In short: as §1

CP325 = test system: CP325
In short: as §1

CP329 = test system: CP329
In short: as §1

CP335 = test system: CP335
In short: as §1

DFO2036 = test system: DFO2036
In short: as §1

DIV14 = test system: DIV14
In short: as §1

DIV17 = test system: DIV17
In short: as §1

DIV30 = test system: DIV30
In short: as §1

Dd2 = test system: Dd2
In short: as §1

Measured: Potency
Potency is read from the fitted curve at half-maximal effect.

CC(=O)[C@H]1CC[C@H]2[C@@H]3CC[C@H]4C[C@H](O)CC[C@]4(C)[C@H]3C(=O)C[C@]12C
inactive: all assays above

CC[N+](CC)(CC)CC
inactive: all assays above

Cn1c(CCCC(=O)O)nc2cc(N(CCCl)CCCl)ccc21
inactive: all assays above

Clc1cccc(N2CCNCC2)c1
not listed: CP297 | CP335 | DIV14 | DIV17 | Dd2
inactive: all other assays above

NP(N)(=O)NC(=O)c1ccc(F)cc1
inactive: all assays above

CC1NCCOC1c1ccccc1 (stereo not drawn)
not listed: DIV14
inactive: all other assays above

CC(C)(C)CC(C)(C)c1ccc(O)cc1
not listed: DIV14 | DIV17 | Dd2
inactive: all other assays above

CN1CCN(C(=O)O[C@H]2c3nccnc3C(=O)N2c2ccc(Cl)cn2)CC1
inactive: all assays above

OCCOc1ccccc1
inactive: all assays above

c1ccc2c(c1)Nc1ccccc1S2
inactive: CP265 | CP266 | Dd2
active: CP260 10 µM | CP335 8.49 µM | DIV14 6.75 µM | DIV17 7.57 µM

Oc1cc(Cl)ccc1Oc1ccc(Cl)cc1Cl
inactive: CP266 | CP305
active: CP260 11.2 µM | CP269 12 µM | CP286 12.6 µM | CP297 15.1 µM | DFO2036 10 µM | DIV14 3.01 µM | DIV17 6.01 µM | DIV30 6.75 µM | Dd2 11.2 µM

CC(C)NCC(O)c1ccccc1Cl (stereo not drawn)
active: CP260 11.2 µM | CP286 10 µM | CP297 15.1 µM | DIV14 6.75 µM | DIV17 6.75 µM | Dd2 11.2 µM
inactive: CP266 | CP315 | CP329

COc1ccc(C(=O)c2c(C)n(CCN3CCOCC3)c3ccccc23)cc1
not listed: CP266 | DIV14 | DIV17
inactive: all other assays above

CN(C)CCc1ccc(O)cc1
not listed: CP266
inactive: all other assays above

FC(F)(F)c1cccc(C2=CCN(CCc3ccc4ccccc4c3)CC2)c1
not listed: CP256 | CP268
inactive: all other assays above

O=c1[nH]c2ccccc2n1CCCN1CCC(n2c(=O)[nH]c3cc(Cl)ccc32)CC1
inactive: CP262 | CP266 | CP325 | DFO2036
active: CP260 11.2 µM | CP286 11.2 µM | CP297 8.49 µM | CP335 10.7 µM | DIV14 5.36 µM | DIV17 8.49 µM | DIV30 7.57 µM

CC(C)(N)Cc1ccc(Cl)cc1
not listed: CP265 | CP268 | CP297 | CP305 | CP329 | CP335 | DIV14 | Dd2
inactive: all other assays above

O=[N+]([O-])c1cc([As](=O)(O)O)ccc1O
active: CP260 3.16 µM | CP291 5.1 µM | CP335 4.55 µM | DFO2036 3.55 µM | DIV30 5.73 µM | Dd2 3.55 µM

c1ccc(C2CC2)c(OCC2=NCCN2)c1
not listed: CP262 | DIV14 | DIV17 | Dd2
inactive: all other assays above

CC(CCc1ccccc1)NC(C)C(O)c1ccc(O)cc1 (stereo not drawn)
active: DIV14 9.53 µM | Dd2 11.2 µM
inactive: CP256 | CP262 | CP266 | CP315 | DFO2036

NCC(O)c1ccc(O)cc1 (stereo not drawn)
not listed: CP266 | DIV14
inactive: all other assays above

O=c1[nH]c2ccccc2n1C1CCN(CCCC(c2ccc(F)cc2)c2ccc(F)cc2)CC1
active: CP260 12.6 µM | CP286 11.2 µM | CP335 13.5 µM | Dd2 7.94 µM
not listed: CP256 | CP269 | CP297 | CP315 | CP325
inactive: all other assays above

CC(C)=CC1C(C(=O)OCc2cccc(Oc3ccccc3)c2)C1(C)C (stereo not drawn)
not listed: CP260 | CP286 | DIV30 | Dd2
inactive: all other assays above

N[C@@H](Cc1ccc(N(CCCl)CCCl)cc1)C(=O)O
active: DIV14 10.7 µM | DIV17 15.1 µM | Dd2 12.6 µM
not listed: CP260 | CP265 | CP269 | CP286 | CP335 | DFO2036
inactive: all other assays above

CCN(CC)CCN1C(=O)CN=C(c2ccccc2F)c2cc(Cl)ccc21
not listed: CP265 | CP291 | CP329 | CP335 | DIV14 | Dd2
inactive: all other assays above

N#CC(C#N)=Cc1ccc(O)c(O)c1
not listed: CP256 | CP297 | CP335 | DIV17
inactive: all other assays above

O=C1NCN(c2ccccc2)C12CCN(CC1COc3ccccc3O1)CC2 (stereo not drawn)
not listed: CP260 | DIV17
inactive: all other assays above

CCC1(C2=NCCN2)Cc2ccccc2O1 (stereo not drawn)
inactive: CP262
active: CP297 9.53 µM | CP335 8.49 µM | Dd2 10 µM

CN1C[C@H](CNC(=O)OCc2ccccc2)C[C@@H]2c3cccc4c3c(cn4C)C[C@H]21
active: CP256 6.31 µM | CP260 11.2 µM | CP262 6.75 µM | CP265 5.62 µM | CP286 8.91 µM | CP335 6.75 µM | DFO2036 8.91 µM | DIV14 8.49 µM | DIV17 15.1 µM | DIV30 15.1 µM | Dd2 7.94 µM

COc1ccc(C(CN(C)C)C2(O)CCCCC2)cc1 (stereo not drawn)
not listed: CP265 | CP266 | CP297 | CP325 | CP335 | DIV17 | Dd2
inactive: all other assays above

Oc1ccc(Cl)cc1Cc1ccccc1
active: DIV14 7.57 µM | DIV17 7.57 µM | DIV30 10.7 µM | Dd2 10 µM
inactive: CP262 | CP266 | CP286 | CP315 | CP325 | CP329

C=C(C)[C@H]1Cc2c(ccc3c2O[C@@H]2COc4cc(OC)c(OC)cc4[C@@H]2C3=O)O1
not listed: CP262 | CP269 | CP291 | CP335 | DIV14 | DIV17 | DIV30
inactive: all other assays above

Cc1cccc(C)c1NC1=NCCCS1
active: Dd2 12.6 µM
inactive: CP266 | CP315

C=C1CC[C@@]2(O)[C@H]3Cc4ccc(O)c5c4[C@@]2(CCN3CC2CC2)[C@H]1O5
not listed: CP260 | DIV14 | Dd2
inactive: all other assays above

Cc1ccc(S(=O)(=O)N[C@@H](CCCCN)C(=O)CCl)cc1
inactive: CP266 | CP268 | CP269 | CP297 | CP315 | DIV30
active: CP256 7.94 µM

COc1ccccc1N1CCNCC1
not listed: CP260
inactive: all other assays above

Fc1ccc(C(OCCN2CCN(CCCc3ccccc3)CC2)c2ccc(F)cc2)cc1
active: CP260 10 µM | CP269 15.1 µM | CP286 11.2 µM | CP291 10.7 µM | CP305 10.7 µM | CP325 15.1 µM | CP335 9.53 µM | DFO2036 11.2 µM | DIV14 10.7 µM | DIV17 10.7 µM
inactive: CP262
